Test results: PubChem BioAssay (Tox21)
Inconclusive results are not listed. The source made the active and inactive calls. Calls come from the whole dose curve; as a rule, active = well fitted cell-killing curve with a large enough effect in the repeat runs; inconclusive = weak or mixed curves, or effect the other way; inactive = flat fitted curve, though single readings scatter.

Test: qHTS assay to identify small molecule agonists of the TGF-beta/Smad signaling pathway - cell viability counter screen (AID 1346829); note: nearly all actives have a fitted effect of over 45% in size; for activity change, negative = cytotoxicity: top concentration of the series differs between compounds
Conditions: SBE-bla HEK293T viability, CellTiter-Glo luminescence, 5 h; series mostly up to 76.8 µM; activity change, negative = cytotoxicity: at the top concentration
From the text: National Center for Advancing Translational Sciences [NCATS]
NIH Chemical Genomics Center [NCGC]
U.S. Environmental Protection Agency [EPA]
National Institutes of Environmental Health Sciences [NIEHS]
National Toxicology Program [NTP]
U.S. Food and Drug Administration [FDA]
Transforming growth factor beta (TGF-beta) superfamily consists of a large number of structurally related dimeric proteins that act as hormones or local mediators in regulating a wide range of biological functions. This superfamily includes TGF-betas themselves, the bone morphogenetic proteins (BMPs) and the activins. These ligands induce oligomerization of serine/threonine receptor kinases and phosphorylate the cytoplasmic signaling molecules of Smad protein family. CellSensor SBE-bla HEK 293T cell line (Life Technologies, Carlsbad, CA), responsive to TGF-beta was used to screen Tox21 10K compound library for identification of agonists/antagonists of the Smad signaling pathway. This cell line contains a beta-lactamase reporter gene under control of the Smad binding element (SBE) stably integrated into HEK 293T cells. Also cytotoxicity of the compounds was tested in parallel by measuring the cell viability using CellTiter-Glo assay system in the same wells.
Tox21 Assay Protocol Summary:
SBE-bla HEK 293T cells were dispensed at 4,000/well in 6 uL of assay medium into black wall/clear-bottom 1536-well plates using a Multidrop Combi (ThermoFisher Scientific, Waltham, MA) dispenser. After the assay plates were incubated at 37 C and 5% CO2 for an overnight, 23 nL of compounds dissolved in DMSO, positive controls or DMSO only was transferred to the assay plate by a Pintool station (Kalypsys, San Diego, CA). The assay plates were incubated at 37 C and 5% CO2 for 5 hr. One uL of LiveBLAzer B/G FRET substrate (Life Technologies) was added using a Flying Reagent Dispenser (FRD, Aurora Discovery, San Diego, CA) and the plates were incubated at room temperature for 2 hr. Fluorescence intensity (405 nm excitation, 460 nm and 530 nm emissions) was measured using an Envision plate reader (PerkinElmer, Shelton, CT). For cytotoxicity read, 4 uL of CellTiter-Glo reagent (Promega Corporation, Madison, WI) was added to each well of the assay plates using FRD. After 30min incubation at room temperature, the luminescence intensity was measured using ViewLux plate reader (PerkinElmer).
% is set by controls: 0 for no effect and ±100 for the full control effect; potency is the fitted concentration of half-maximal effect.

SMILES | activity change, negative = cytotoxicity | Potency
C/C=C/C=N/NC(=O)c1ccncc1 | -19.6% [at 35.3 µM] (inactive) | –
CC(C)=CCCC(C)CCOC(=O)C(C)C (stereo not given) | 3.08% (inactive) | –
C1CC(COCC2CO2)CCC1COCC1CO1 (stereo not given) | -4.72% (inactive) | –
Brc1ccccc1-c1ccccc1 | -11.8% (inactive) | –
CCC(=O)OCCc1ccccc1 | -15.3% (inactive) | –
CCc1c(Br)c(Br)c(Br)c(Br)c1Br | -2.35% (inactive) | –
CC(O)C#CC(C)O (stereo not given) | 21.1% (inactive) | –
C[C@@]12C(=O)OC(=O)[C@]1(C)C1CCC2O1 | 29.5% [at 35.3 µM] (inactive) | –
C/C=C/C(=O)C1=C(C)CCCC1(C)C | 1.71% (inactive) | –
CCCCN(C)C | -12.3% (inactive) | –
CCCC(C)CCC(C)=O (stereo not given) | -18.4% (inactive) | –
Cc1ccc2ccc3cccc4ccc1c2c34 | 0.814% (inactive) | –
C=CCCCCCCC=C | 1.52% (inactive) | –
CC(=O)OC1CCCCC1 | -0.984% (inactive) | –
CSc1c(Cl)c(Cl)c(Cl)c(Cl)c1Cl | -11.9% (inactive) | –
COC(=O)CC(C)CCC=C(C)C (stereo not given) | -0.57% (inactive) | –
CCCCCCCC/C=C\CCCCCCCC(=O)NCc1ccc(O)c(OC)c1 | -9.17% [at 35.3 µM] (inactive) | –
C=CC(C)C#N (stereo not given) | -17.9% (inactive) | –
CCN=C1C=CC(=C(c2ccc(N(CC)CC)cc2)c2ccc(N(CC)CC)cc2)c2ccccc21 | – | 24.4 µM (active)
CC1CCCCC1 | -22.9% (inactive) | –

SMILES | activity change, negative = cytotoxicity | Potency
Cc1cccc(C)c1NC(=O)CN1CCN(CCCC(c2ccc(F)cc2)c2ccc(F)cc2)CC1 | -22% [at 35.3 µM] (inactive) | –
CCCCCCCCCCCCCCCCCO | -0.289% [at 15.8 µM] (inactive) | –
CCOC(/C=C(\C)CCC=C(C)C)OCC | 3.49% (inactive) | –
Cc1cncc(C)c1 | 8.64% (inactive) | –
O=C1OC(=O)c2ccc3c4c(ccc1c24)C(=O)OC3=O | 1.66% (inactive) | –
S=P(N1CC1)(N1CC1)N1CC1 | -2.45% (inactive) | –
Cc1cc(=O)[nH]c(=O)[nH]1 | 9.69% (inactive) | –
CN1[C@@H]2CC[C@H]1CC(OC(=O)C(CO)c1ccccc1)C2 (stereo not given in full) | – | inactive
CN1[C@@H]2CC[C@@H]1CC(OC(=O)C(CO)c1ccccc1)C2 (stereo not given in full) | -12.6% [at 35.3 µM] (inactive) | –
CO[Si](CCC1CCC2OC2C1)(OC)OC (stereo not given) | 7.08% (inactive) | –
O=C(O)CCCCCCC(=O)O | 18.1% (inactive) | –
CCCCCCCCCCc1ccccc1 | -4.68% (inactive) | –
CCCCCCOc1ccc(O)cc1 | -28.8% (inactive) | –
CC(C)(C)c1cc(CCC(=O)NCCCCCCNC(=O)CCc2cc(C(C)(C)C)c(O)c(C(C)(C)C)c2)cc(C(C)(C)C)c1O | -10.5% (inactive) | –
Oc1cc2ccccc2cc1O | -5.96% (inactive) | –
CCC(C)C(=O)OC (stereo not given) | 6.04% (inactive) | –
O=C1OC(OC(=O)c2cccnc2Nc2cccc(C(F)(F)F)c2)c2ccccc21 (stereo not given) | -24.5% [at 35.3 µM] (inactive) | –
CC(=O)O[C@@H]1C[C@@H]2CC[C@@]1(C)C2(C)C | -5.77% (inactive) | –
O=C(Nc1ccc(Cl)c(Cl)c1)c1cc(Cl)cc(Cl)c1O | – | 6.92 µM (active)
COc1cccc(O)c1 | -8.78% (inactive) | –
